# From the supplement of paper PMC10849652
# Targets with a hit are over-represented here; the source holds about 7,900 in all. About 0.6% of all pairs of compound and target were hits. Values without a mark were called inactive.
# Assays:
# Assay in all cases: log2 fold change, soluble protein after heating vs DMSO (PISA); higher = thermal stabilisation; K562 cells, 10 uM, 30 min; active = over 0.2 and 3.5 SD of the protein, either way, in both replicates (recomputed)
# [1] = compound: NC(=O)Nc1cc(-c2cccc(F)c2)sc1C(=O)N[C@H]1CCCNC1
# Outline: (§1)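 K562 cells at 2×10^6 cells/mL were exposed to 10 μM compound for 30 min, then aliquots were heated for 3 min across 48°C-58°C, pooled, and extracted in PBS containing 0.5% NP-40 at 4°C. The supernatant after 21,000xg for 90 min was taken as soluble protein and measured by TMTpro 16plex LC-MS/MS with channel sums equalised. Thermal stability is reported relative to control samples, with values from duplicates. Fold changes are given on a log2 scale.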
# [2] = compound: NC(=O)c1cnc(N[C@@H]2CCCC[C@@H]2N)nc1Nc1cccc(-n2nccn2)c1
# Outline: as §1
# [3] = compound: NC1(c2ccc(-c3nc4ccn5c(=O)[nH]nc5c4cc3-c3ccccc3)cc2)CCC1
# Outline: as §1
# [4] = compound: NCC(=O)Nc1ccc(-n2nc(C(F)(F)F)cc2-c2ccc3c(ccc4ccccc43)c2)cc1
# Outline: as §1
# entinostat = compound: Nc1ccccc1NC(=O)c1ccc(CNC(=O)OCc2cccnc2)cc1 [entinostat]
# Outline: as §1
# vorinostat = compound: O=C(CCCCCCC(=O)Nc1ccccc1)NO [vorinostat]
# Outline: as §1
# citarinostat = compound: O=C(CCCCCCNC(=O)c1cnc(N(c2ccccc2)c2ccccc2Cl)nc1)NO [citarinostat]
# Outline: as §1
# silmitasertib = compound: O=C(O)c1ccc2c(c1)nc(Nc1cccc(Cl)c1)c1ccncc12 [silmitasertib]
# Outline: as §1
# [5] = compound: O=C1NC(=O)C(c2cnc3ccccn23)=C1c1cn2c3c(cc(F)cc13)CN(C(=O)N1CCCCC1)CC2
# Outline: as §1
# [6] = compound: c1cc(OCCN2CCCCC2)cc(-c2n[nH]c3ccc(-c4nnc[nH]4)cc23)c1
# Outline: as §1
# entospletinib = compound: c1cn2cc(-c3ccc4cn[nH]c4c3)nc(Nc3ccc(N4CCOCC4)cc3)c2n1 [entospletinib]
# Outline: as §1
# Sequence of UniProt Q9BPX3 (Q9BPX3 whole entry, looked up): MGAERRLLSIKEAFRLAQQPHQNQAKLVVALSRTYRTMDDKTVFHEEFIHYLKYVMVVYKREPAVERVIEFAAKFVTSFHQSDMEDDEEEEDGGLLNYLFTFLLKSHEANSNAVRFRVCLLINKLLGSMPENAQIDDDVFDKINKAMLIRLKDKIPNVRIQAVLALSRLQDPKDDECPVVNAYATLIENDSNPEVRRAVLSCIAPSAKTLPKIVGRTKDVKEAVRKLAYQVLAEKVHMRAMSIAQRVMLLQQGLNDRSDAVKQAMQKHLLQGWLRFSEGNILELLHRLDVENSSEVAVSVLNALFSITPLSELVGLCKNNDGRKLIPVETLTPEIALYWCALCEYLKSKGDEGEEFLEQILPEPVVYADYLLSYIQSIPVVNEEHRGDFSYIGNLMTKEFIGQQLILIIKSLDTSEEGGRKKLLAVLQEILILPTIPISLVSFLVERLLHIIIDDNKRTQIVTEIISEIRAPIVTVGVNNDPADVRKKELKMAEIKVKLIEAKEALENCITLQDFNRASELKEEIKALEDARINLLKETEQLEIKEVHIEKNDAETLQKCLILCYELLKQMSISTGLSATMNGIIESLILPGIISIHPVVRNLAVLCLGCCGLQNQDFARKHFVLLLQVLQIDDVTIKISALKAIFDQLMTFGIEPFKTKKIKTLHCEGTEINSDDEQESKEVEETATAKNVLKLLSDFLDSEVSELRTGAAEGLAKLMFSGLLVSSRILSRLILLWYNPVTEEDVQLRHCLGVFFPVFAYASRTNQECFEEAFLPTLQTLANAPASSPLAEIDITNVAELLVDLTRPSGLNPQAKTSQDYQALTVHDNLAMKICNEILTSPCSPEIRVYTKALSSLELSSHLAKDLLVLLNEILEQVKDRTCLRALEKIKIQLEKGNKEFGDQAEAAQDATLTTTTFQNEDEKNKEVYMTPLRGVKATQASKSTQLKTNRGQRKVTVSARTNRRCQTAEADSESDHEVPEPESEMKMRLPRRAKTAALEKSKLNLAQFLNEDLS
# Sequence of UniProt Q9BS92 (Q9BS92 whole entry, looked up): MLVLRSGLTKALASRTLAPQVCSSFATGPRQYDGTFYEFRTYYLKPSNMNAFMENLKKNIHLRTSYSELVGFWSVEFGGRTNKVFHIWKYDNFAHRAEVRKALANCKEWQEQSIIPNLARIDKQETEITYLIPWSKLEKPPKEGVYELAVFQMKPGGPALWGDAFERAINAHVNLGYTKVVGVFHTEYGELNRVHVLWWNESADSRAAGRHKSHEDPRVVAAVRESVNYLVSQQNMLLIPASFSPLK
# Sequence of UniProt P68402 (P68402 whole entry, looked up): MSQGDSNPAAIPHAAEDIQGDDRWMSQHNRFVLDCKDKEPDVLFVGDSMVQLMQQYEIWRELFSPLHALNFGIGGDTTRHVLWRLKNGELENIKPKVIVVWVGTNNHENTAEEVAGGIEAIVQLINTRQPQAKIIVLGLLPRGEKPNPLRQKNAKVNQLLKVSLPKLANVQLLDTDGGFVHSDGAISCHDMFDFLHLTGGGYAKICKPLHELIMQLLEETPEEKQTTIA
# Sequence of UniProt P35580 (P35580 whole entry, looked up): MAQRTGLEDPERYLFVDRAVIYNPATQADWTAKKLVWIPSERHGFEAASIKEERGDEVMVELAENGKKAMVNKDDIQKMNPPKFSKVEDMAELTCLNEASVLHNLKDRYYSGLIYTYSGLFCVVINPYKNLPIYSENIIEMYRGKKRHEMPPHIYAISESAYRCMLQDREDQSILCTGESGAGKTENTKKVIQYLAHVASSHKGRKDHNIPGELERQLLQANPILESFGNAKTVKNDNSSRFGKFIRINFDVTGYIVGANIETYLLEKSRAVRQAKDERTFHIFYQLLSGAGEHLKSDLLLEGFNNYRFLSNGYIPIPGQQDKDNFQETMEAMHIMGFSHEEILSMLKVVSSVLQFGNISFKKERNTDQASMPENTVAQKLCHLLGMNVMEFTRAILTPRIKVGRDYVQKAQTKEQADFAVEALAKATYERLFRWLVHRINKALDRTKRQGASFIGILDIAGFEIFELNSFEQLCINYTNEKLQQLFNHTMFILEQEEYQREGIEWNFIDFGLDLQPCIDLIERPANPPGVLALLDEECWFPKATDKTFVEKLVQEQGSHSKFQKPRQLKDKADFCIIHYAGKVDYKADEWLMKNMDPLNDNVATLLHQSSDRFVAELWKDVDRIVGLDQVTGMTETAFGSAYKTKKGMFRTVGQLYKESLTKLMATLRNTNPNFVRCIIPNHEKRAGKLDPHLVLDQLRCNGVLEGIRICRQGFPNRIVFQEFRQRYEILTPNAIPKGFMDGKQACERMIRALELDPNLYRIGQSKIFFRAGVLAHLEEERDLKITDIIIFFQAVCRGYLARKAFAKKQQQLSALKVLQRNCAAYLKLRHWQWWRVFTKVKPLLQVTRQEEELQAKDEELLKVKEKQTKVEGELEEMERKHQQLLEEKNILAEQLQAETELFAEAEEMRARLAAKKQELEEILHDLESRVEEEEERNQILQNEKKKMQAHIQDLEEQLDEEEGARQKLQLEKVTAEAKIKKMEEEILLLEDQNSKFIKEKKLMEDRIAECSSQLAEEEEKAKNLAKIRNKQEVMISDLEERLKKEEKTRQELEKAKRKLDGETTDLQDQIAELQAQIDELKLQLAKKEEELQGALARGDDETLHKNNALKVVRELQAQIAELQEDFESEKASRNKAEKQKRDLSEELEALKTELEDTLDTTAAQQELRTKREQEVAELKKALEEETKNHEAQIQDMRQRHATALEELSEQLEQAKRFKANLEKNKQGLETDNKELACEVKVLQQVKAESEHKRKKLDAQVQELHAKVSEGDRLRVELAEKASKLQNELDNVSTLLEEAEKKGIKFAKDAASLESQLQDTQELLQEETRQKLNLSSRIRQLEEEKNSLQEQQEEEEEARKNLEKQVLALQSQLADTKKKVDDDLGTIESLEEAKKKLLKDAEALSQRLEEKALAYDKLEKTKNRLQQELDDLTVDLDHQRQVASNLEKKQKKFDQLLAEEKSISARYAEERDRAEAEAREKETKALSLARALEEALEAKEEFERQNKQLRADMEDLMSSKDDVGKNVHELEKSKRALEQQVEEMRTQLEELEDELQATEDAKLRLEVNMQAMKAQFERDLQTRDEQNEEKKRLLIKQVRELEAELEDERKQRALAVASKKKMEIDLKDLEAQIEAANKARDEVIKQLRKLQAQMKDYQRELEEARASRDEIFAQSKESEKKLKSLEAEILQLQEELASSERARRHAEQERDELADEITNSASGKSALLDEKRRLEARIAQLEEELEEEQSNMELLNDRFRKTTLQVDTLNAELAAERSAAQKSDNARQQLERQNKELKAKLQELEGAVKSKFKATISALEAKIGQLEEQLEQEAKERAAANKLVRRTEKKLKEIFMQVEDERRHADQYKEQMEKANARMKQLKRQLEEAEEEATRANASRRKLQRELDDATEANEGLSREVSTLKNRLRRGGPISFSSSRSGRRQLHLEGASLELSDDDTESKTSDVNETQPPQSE
# Sequence of UniProt Q9UHC9 (Q9UHC9 whole entry, looked up): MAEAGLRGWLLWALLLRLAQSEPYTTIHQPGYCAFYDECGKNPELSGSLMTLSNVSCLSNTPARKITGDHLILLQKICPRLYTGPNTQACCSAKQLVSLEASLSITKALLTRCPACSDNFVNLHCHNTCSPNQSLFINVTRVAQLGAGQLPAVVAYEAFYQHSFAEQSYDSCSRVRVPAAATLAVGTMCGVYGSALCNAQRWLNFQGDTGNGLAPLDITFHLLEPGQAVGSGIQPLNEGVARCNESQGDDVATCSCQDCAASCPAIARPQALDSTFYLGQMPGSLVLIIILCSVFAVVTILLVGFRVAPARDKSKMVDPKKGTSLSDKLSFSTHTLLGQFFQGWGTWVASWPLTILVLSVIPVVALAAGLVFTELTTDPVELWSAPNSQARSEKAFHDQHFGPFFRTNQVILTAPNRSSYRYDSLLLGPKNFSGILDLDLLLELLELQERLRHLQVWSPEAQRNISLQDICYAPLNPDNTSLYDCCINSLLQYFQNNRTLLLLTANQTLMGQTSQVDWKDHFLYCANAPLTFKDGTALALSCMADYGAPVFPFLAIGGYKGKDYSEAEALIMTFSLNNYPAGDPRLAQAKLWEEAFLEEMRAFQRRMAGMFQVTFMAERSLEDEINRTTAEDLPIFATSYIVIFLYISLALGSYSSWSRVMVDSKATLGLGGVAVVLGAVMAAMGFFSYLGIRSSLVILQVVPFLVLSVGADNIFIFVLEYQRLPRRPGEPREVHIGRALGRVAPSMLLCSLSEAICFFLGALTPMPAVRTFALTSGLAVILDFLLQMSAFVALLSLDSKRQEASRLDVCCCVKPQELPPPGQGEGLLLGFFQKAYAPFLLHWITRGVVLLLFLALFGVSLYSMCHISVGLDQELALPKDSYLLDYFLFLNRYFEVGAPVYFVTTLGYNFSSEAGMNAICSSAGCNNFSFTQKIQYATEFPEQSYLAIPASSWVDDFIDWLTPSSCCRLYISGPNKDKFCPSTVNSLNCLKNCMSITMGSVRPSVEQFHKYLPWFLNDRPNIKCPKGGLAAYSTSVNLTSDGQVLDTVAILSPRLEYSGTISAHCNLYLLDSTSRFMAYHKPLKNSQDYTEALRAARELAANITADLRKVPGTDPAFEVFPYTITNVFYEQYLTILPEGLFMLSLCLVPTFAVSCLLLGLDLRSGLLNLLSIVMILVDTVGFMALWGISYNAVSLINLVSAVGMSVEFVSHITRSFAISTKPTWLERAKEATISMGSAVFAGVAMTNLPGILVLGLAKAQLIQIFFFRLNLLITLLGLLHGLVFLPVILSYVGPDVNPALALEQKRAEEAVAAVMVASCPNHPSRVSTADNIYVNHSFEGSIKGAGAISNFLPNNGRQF
# Sequence of UniProt P00846 (P00846 whole entry, looked up): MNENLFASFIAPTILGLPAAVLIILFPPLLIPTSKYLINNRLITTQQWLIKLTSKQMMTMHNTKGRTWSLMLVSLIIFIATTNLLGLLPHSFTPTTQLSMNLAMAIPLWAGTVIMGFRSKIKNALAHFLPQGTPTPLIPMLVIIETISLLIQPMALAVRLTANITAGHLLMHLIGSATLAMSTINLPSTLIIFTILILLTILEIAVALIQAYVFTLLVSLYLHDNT
Target,log2 fold change [1],log2 fold change [2],log2 fold change [3],log2 fold change [4],log2 fold change (entinostat),log2 fold change (vorinostat),log2 fold change (citarinostat),log2 fold change (silmitasertib),log2 fold change [5],log2 fold change [6],log2 fold change (entospletinib)
"MTHFD1, A0A384N5Y3",-0.048,-0.033,0.17,-0.077,-0.059,0.013,0.024,-0.091,-0.056,0.041,0.051
NDUFB7 (UniProt P17568),0.039,-0.015,-0.02,0.055,-0.013,-0.037,0.029,0,-0.094,0.009,-0.074
MRPS9 (UniProt P82933),-0.03,-0.011,-0.117,0.018,0.008,0.167,0.035,-0.083,-0.019,-0.081,0.087
MRPS35 (UniProt P82673),0.035,-0.07,-0.082,0.012,-0.027,0.088,-0.011,-0.119,-0.033,-0.03,0.036
NFE2 (UniProt Q16621),0.035,-0.049,-0.091,-0.062,-0.024,0.055,0.04,0.145,-0.037,0.006,-0.055
MORC3 (UniProt Q14149),0.024,-0.047,-0.241,-0.22,-0.021,-0.159,-0.118,0.201,-0.066,0.089,-0.088
NMT2 (UniProt O60551),0,-0.089,-0.168,-0.164,-0.004,-0.049,0.007,-0.028,-0.017,-0.491 (active),0.023
PAFAH1B2 (UniProt P68402),0.015,0.049,-0.037,-0.025,0.045,-0.088,0.021,0.106,-0.048,-0.097,0.022
NSDHL (UniProt Q15738),-0.14,-0.061,0.11,-0.033,-0.018,-0.04,0.023,-0.023,-0.027,0.02,-0.05
PAFAH2 (UniProt Q99487),0.079,-0.194,,0.04,0.075,,,,,,
NUCKS1 (UniProt Q9H1E3),-0.405 (active),0.035,0.014,0.04,-0.01,-0.08,-0.022,-0.008,-0.044,0.079,-0.02
MYH10 isoform 3 (UniProt P35580),0.014,-0.026,-0.102,-0.035,0.019,0.004,0.041,-0.008,-0.036,0.013,-0.073
NPC1L1 (UniProt Q9UHC9),0.011,-0.038,-0.104,-0.024,-0.011,,0.036,-0.028,,0.054,-0.007
NAA11 (UniProt Q9BSU3),0.139,-0.048,-0.072,0.167,0.375 (active),,-0.05,-0.001,-0.064,-0.022,-0.041
NAGPA (UniProt Q9UK23),0.051,-0.045,0.03,,0.04,-0.122,0.074,-0.237,0.043,-0.023,-0.109
MYH16 (UniProt Q9H6N6),0.467,0.051,-0.057,0.051,0.289,0.291,,-0.044,,,
NIBAN1 (UniProt Q9BZQ8),-0.118,-0.036,-0.169,-0.036,0.073,0.106,0.123,0.029,-0.069,-0.106,0.055
MTFR1L (UniProt Q9H019),-0.069,-0.079,,-0.005,0.069,0.356,,,-0.014,,
MRPS5 (UniProt P82675),0.009,0.034,-0.057,0.013,0,0.125,0.023,-0.043,-0.039,-0.018,0.044
NA isoform 3 (UniProt Q4G0T1),-0.114,-0.207,0.015,-0.02,0.01,,,0.037,,,
NCK1 (UniProt P16333),-0.118,-0.247,-0.056,-0.112,0.085,,,0.077,-0.194,,
NUP210 (UniProt Q8TEM1),0.022,-0.173,-0.19,-0.126,0.047,0.054,0.022,-0.033,-0.004,-0.023,-0.125
OTUD6B (UniProt Q8N6M0),-0.122,-0.121,-0.167,-0.064,0.022,0.215,-0.013,0.059,-0.065,-0.053,-0.028
NCAPG (UniProt Q9BPX3),-0.062,-0.036,-0.118,-0.06,0.073,0.101,0.067,0.1,0.005,-0.016,0
NCBP2AS2 (UniProt Q69YL0),-0.21,-0.161,-0.312,-0.157,-0.004,0.024,0,0.024,,-0.046,-0.017
MITF (UniProt O75030),-0.023,0.021,-0.11,0.302,-0.048,0.2,0.083,0.071,,-0.022,-0.085
NIPSNAP3B (UniProt Q9BS92),0.279,0.011,-0.069,0.053,-0.001,-0.064,0.137,-0.022,,-0.09,-0.03
NECTIN2 isoform 2 (UniProt Q92692),0.072,0.171,-0.194,0.031,-0.032,0.087,0.108,-0.039,-0.495,0.09,-0.003
MT-ND1 (UniProt P03886),0.166,0.244,-0.004,0.289,-0.051,,0.05,0.039,0.1,-0.075,0.1
MT-ATP6 (UniProt P00846),-0.003,-0.007,0.197,0.081,-0.018,-0.007,0.097,-0.005,0.037,-0.04,0.029
